The text below walks through data of PubChem BioAssay (NCI).

The panel holds about 83,000 compounds, 20% with a hit somewhere; the sample as a whole holds those more often.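 Method: cells in 96-well plates; compound added at one concentration; 48 h incubation; percent growth measured; values under 10 scored active.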 Values without a mark were called inactive. Calls of active or inactive are those of the source.

Test in all cases: NCI-60 one-dose screen, 48 h (100 = growth as untreated, 0 = no growth, -100 = all killed)
One test concerns EKVX NSCLC. The conditions noted are these: 10 µM unless noted.
The next test deals with SN12C renal. The conditions noted are these: 10 µM unless noted.
For the next test, the system named is UO-31 renal. The conditions noted are these: 10 µM unless noted.
For another test, the system named is TK-10 renal. The conditions noted are these: 10 µM unless noted.
The subject of a further test is ACHN renal. The conditions noted are these: 10 µM unless noted.
A further test concerns A498 renal. The conditions noted are these: 10 µM unless noted.
The test system of another test is CCRF-CEM leukemia. The conditions noted are these: 10 µM unless noted.
The next test relates to OVCAR-8 ovarian. The conditions noted are these: 10 µM unless noted.
For the next test, the system named is OVCAR-5 ovarian. The conditions noted are these: 10 µM unless noted.
The test system of another test is OVCAR-4 ovarian. The conditions noted are these: 10 µM unless noted.
The next test concerns SK-OV-3 ovarian. The conditions noted are these: 10 µM unless noted.
A further test relates to OVCAR-3 ovarian. The conditions noted are these: 10 µM unless noted.
The test system of a further test is HS 578T breast. The conditions noted are these: 10 µM.
In another test the test system is NCI/ADR-RES ovarian. The conditions noted are these: 10 µM unless noted.
A further test deals with CAKI-1 renal. The conditions noted are these: 10 µM unless noted.
Another test concerns MOLT-4 leukemia. The conditions noted are these: 10 µM unless noted.
Another test relates to SR leukemia. The conditions noted are these: 10 µM unless noted.
The subject of a further test is RPMI-8226 leukemia. The conditions noted are these: 10 µM unless noted.
The subject of a further test is IGROV1 ovarian. The conditions noted are these: 10 µM unless noted.

On to `Nc1cc2nc3ccccc3oc-2cc1=O`, for which the growth was 61% with EKVX NSCLC; -48.8% (active) in the test on SN12C renal; -40.2% (active) in the test with UO-31 renal; 173% in the test with TK-10 renal; 53.3% in the test on ACHN renal; -7.02% (active) with A498 renal. Besides, the growth in the test with CCRF-CEM leukemia is 94%; with OVCAR-8 ovarian, 58.4%; with OVCAR-5 ovarian it was 81.6%; with OVCAR-4 ovarian it was 69.6%; with SK-OV-3 ovarian it was 92.4%; in the test with OVCAR-3 ovarian it was 10.1%. For the same molecule, the growth in the test on HS 578T breast was -38.3% (active); in the test on NCI/ADR-RES ovarian it was 60.6%.

As to `CCOC(=O)C1=C(C)NC(SCc2nnc(-c3ccc(Cl)cc3)o2)=NC1c1ccc(Br)cc1` (configuration not stated), the growth in the test with EKVX NSCLC was 71.3%; in the test with UO-31 renal, 52.6%; in the test on TK-10 renal it was 79.9%; with ACHN renal, 69.7%; in the test with CAKI-1 renal, 67.2%; in the test on A498 renal, 73.2%. Moreover, the growth is 43.4% in the test on CCRF-CEM leukemia; 8.29% (active) in the test with MOLT-4 leukemia; 38.8% in the test on SR leukemia; 38.4% in the test with RPMI-8226 leukemia; 72.7% in the test on OVCAR-8 ovarian; 69.6% with OVCAR-4 ovarian. In addition, the growth with SK-OV-3 ovarian was 82%; with IGROV1 ovarian it was 65.5%; in the test on OVCAR-3 ovarian, 77.5%; in the test with HS 578T breast, 87.1%; with NCI/ADR-RES ovarian, 67.5%.

In the case of `N#Cc1ccc(NC(=O)Nc2nc3ccc(OC(F)(F)F)cc3s2)cc1`, the growth with EKVX NSCLC is -6.94% (active); in the test on SN12C renal, -4.65% (active); in the test on UO-31 renal it was -2.76% (active); with ACHN renal, -10.6% (active); in the test with CAKI-1 renal, -15.5% (active); with A498 renal, -28.1% (active). Moreover, the growth with CCRF-CEM leukemia is 3.09% (active); in the test with MOLT-4 leukemia, -13.9% (active); with SR leukemia, -38.4% (active); with RPMI-8226 leukemia, -9.16% (active); with OVCAR-8 ovarian it was 8.91% (active); in the test on OVCAR-5 ovarian, 16%. Moreover, the growth is 0.444% (active) in the test with SK-OV-3 ovarian; 13.2% in the test on IGROV1 ovarian; 28.9% in the test with OVCAR-3 ovarian; -0.817% (active) in the test with HS 578T breast; -13.8% (active) in the test on NCI/ADR-RES ovarian.

On to `COc1cc(/C=C/c2ccc3c(Br)cc(Br)c(O)c3n2)ccc1O`, for which the growth was 23.1% in the test with EKVX NSCLC; 52.8% with SN12C renal; 0.12% (active) in the test with UO-31 renal; 30.3% with TK-10 renal; 22% in the test on ACHN renal; -4.9% (active) in the test with A498 renal. In addition, the growth was -24.5% (active) in the test with CCRF-CEM leukemia; 17.5% in the test with OVCAR-8 ovarian; 63.2% in the test on OVCAR-5 ovarian; 17.4% in the test on OVCAR-4 ovarian; 58.2% with SK-OV-3 ovarian; -44.8% (active) in the test with IGROV1 ovarian. Moreover, the values for the growth in the test with OVCAR-3 ovarian, in the test with HS 578T breast and in the test with NCI/ADR-RES ovarian were 1.97% (active), 3.67% (active) and 6.88% (active), respectively.

Consider `CC(=O)OC1Oc2ccccc2-c2oc3nc(=N)n(C)c-3cc21` (configuration not stated), for which the growth is 122% in the test on EKVX NSCLC; 108% with SN12C renal; 88.6% with UO-31 renal; 155% in the test on TK-10 renal; 110% with ACHN renal; 138% in the test with A498 renal. In addition, the growth was 77% in the test with CCRF-CEM leukemia; 98.6% with OVCAR-8 ovarian; 107% in the test with OVCAR-5 ovarian; 104% in the test with OVCAR-4 ovarian; 104% in the test on SK-OV-3 ovarian; 102% with IGROV1 ovarian. Further, the growth in the test on HS 578T breast is 143%; in the test with NCI/ADR-RES ovarian, 96%.

Take `O=[N+]([O-])c1cc(F)c2cccnc2c1O`: the growth with EKVX NSCLC was 110%; with SN12C renal, 93.5%; in the test with UO-31 renal it was 73.6%; in the test with TK-10 renal, 152%; with ACHN renal, 89.4%; in the test on CCRF-CEM leukemia it was 120%. The growth with OVCAR-8 ovarian was 88.8%; in the test with OVCAR-5 ovarian, 105%; with OVCAR-4 ovarian, 102%; in the test with SK-OV-3 ovarian, 97.4%; in the test on IGROV1 ovarian, 3.74% (active); in the test on OVCAR-3 ovarian, 111%. The growth in the test with HS 578T breast is 105%; with NCI/ADR-RES ovarian, 92.9%.

For the molecule `O=C(Nc1ccc(Oc2ccc(NC(=O)Nc3ccccc3Cl)cc2)cc1)Nc1ccccc1Cl`, the growth is 76.5% with EKVX NSCLC; 44.1% with SN12C renal; 20.1% in the test on UO-31 renal; 75.1% with TK-10 renal; 67.4% in the test with ACHN renal; 42.4% with CCRF-CEM leukemia. Also, the growth is 56.1% in the test on OVCAR-8 ovarian; 101% in the test on OVCAR-5 ovarian; 29.7% in the test with OVCAR-4 ovarian; 76.5% in the test on SK-OV-3 ovarian; -62.3% (active) in the test with IGROV1 ovarian; -38.3% (active) in the test with OVCAR-3 ovarian. In addition, the values for the growth in the test with HS 578T breast and with NCI/ADR-RES ovarian were 34.5% and 70.3%, respectively.

As to `CCOc1cccc(/C=N/NC(=O)Cc2ccc(Nc3ccnc(C(F)(F)F)c3)cc2)c1O`, the growth was 20.4% in the test with EKVX NSCLC; 43% in the test with SN12C renal; 3.59% (active) in the test with UO-31 renal; 47.1% in the test on TK-10 renal; 36.8% in the test with CAKI-1 renal; 91.9% with A498 renal. Also, the growth is -21.7% (active) with CCRF-CEM leukemia; 40.6% in the test on MOLT-4 leukemia; 4.35% (active) in the test on RPMI-8226 leukemia; 16.7% with OVCAR-8 ovarian; 19.6% in the test on OVCAR-5 ovarian; 22% in the test on OVCAR-4 ovarian. The growth with SK-OV-3 ovarian was 20%; with IGROV1 ovarian, 11.3%; with OVCAR-3 ovarian it was 39.7%; in the test on HS 578T breast, 76.4%; in the test on NCI/ADR-RES ovarian, 48%.

Regarding `CC1=NN(c2cccc(S(N)(=O)=O)c2)C(=O)C1`, the growth in the test with EKVX NSCLC is 91.2%; in the test with SN12C renal, 90.9%; in the test on UO-31 renal, 77.1%; in the test on TK-10 renal, 97.8%; in the test with CAKI-1 renal, 51%; in the test with A498 renal, 88.6%. Also, the growth was 79.6% in the test on CCRF-CEM leukemia; 99.7% in the test on MOLT-4 leukemia; 107% with SR leukemia; 271% in the test on RPMI-8226 leukemia; 107% with OVCAR-8 ovarian; 89.9% with OVCAR-5 ovarian. For the same molecule, the growth was 99.4% in the test with OVCAR-4 ovarian, 91.3% in the test on SK-OV-3 ovarian, 86.6% with HS 578T breast and 95.2% in the test with NCI/ADR-RES ovarian.

As for `c1ccc2c(c1)cnc1ccccc12`, the growth was 115% with EKVX NSCLC; 95.5% in the test on SN12C renal; 95.2% in the test on UO-31 renal; 116% in the test with TK-10 renal; 100% in the test with ACHN renal; -7.57% (active) in the test with A498 renal. The growth in the test with CCRF-CEM leukemia was 97.8%; with OVCAR-8 ovarian, 97.5%; with OVCAR-5 ovarian, 92.2%; in the test on OVCAR-4 ovarian, 96.3%; in the test on SK-OV-3 ovarian, 96.1%; in the test on IGROV1 ovarian, 121%. Moreover, the growth with HS 578T breast is 100%; in the test on NCI/ADR-RES ovarian, 101%.
